# Measured values reported in the supplement of paper PMC8728848.
# This excerpt belongs to a sample that is enriched for the strongest signals.
# Assays:
# Assay in all cases: glycan array binding signal (z-score within array); higher = stronger binding
# Details in all cases: glycan notation: IUPAC condensed, linker removed
# [1] = molecular target: GlcNAc(a1-4)Gal(b1-4)GalNAc
# In short: (§1)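 Glycan array data came from 3228 arrays in the Consortium for Functional Glycomics database, and only arrays with an available protein sequence were kept. Glycan names were put into IUPAC-condensed notation, and columns mapping to the same glycan were averaged. The binding signal is a within-array Z-score, averaged across arrays of one protein sequence run at different concentrations or buffers and across linkers. A negative Z-score can be read as non-binding.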
# [2] = molecular target: GlcNAc(a1-4)Gal(b1-4)GlcNAc(b1-3)Gal(b1-4)GlcNAc(b1-3)Gal(b1-4)GlcNAc
# In short: as §1
# [3] = molecular target: GlcNAc(b1-2)[GlcNAc(b1-4)]Man(a1-3)[GlcNAc(b1-4)][GlcNAc(b1-2)[GlcNAc(b1-6)]Man(a1-6)]Man(b1-4)GlcNAc(b1-4)[Fuc(a1-6)]GlcNAc
# In short: as §1
# [4] = molecular target: GlcNAc(b1-2)[GlcNAc(b1-6)]Man(a1-6)[GlcNAc(b1-2)Man(a1-3)]Man(b1-4)GlcNAc(b1-4)[Fuc(a1-6)]GlcNAc
# In short: as §1
# [5] = molecular target: GlcNAc(b1-3)Gal(b1-4)GlcNAc(b1-3)Gal(b1-4)GlcNAc
# In short: as §1
# [6] = molecular target: GlcNAc(b1-3)Gal(b1-4)GlcNAc(b1-3)Gal(b1-4)GlcNAc(b1-2)Man(a1-3)[GlcNAc(b1-3)Gal(b1-4)GlcNAc(b1-3)Gal(b1-4)GlcNAc(b1-2)Man(a1-6)]Man(b1-4)GlcNAc(b1-4)[Fuc(a1-6)]GlcNAc
# In short: as §1
# [7] = molecular target: GlcNAc(b1-3)Gal(b1-4)GlcNAc(b1-3)Gal(b1-4)GlcNAc(b1-2)[GlcNAc(b1-3)Gal(b1-4)GlcNAc(b1-3)Gal(b1-4)GlcNAc(b1-6)]Man(a1-6)[GlcNAc(b1-3)Gal(b1-4)GlcNAc(b1-3)Gal(b1-4)GlcNAc(b1-2)Man(a1-3)]Man(b1-4)GlcNAc(b1-4)[Fuc(a1-6)]GlcNAc
# In short: as §1
# [8] = molecular target: GlcNAc(b1-4)GlcNAc(b1-4)GlcNAc(b1-4)GlcNAc(b1-4)GlcNAc
# In short: as §1
# [9] = molecular target: Man(a1-2)Man(a1-3)[Man(a1-2)Man(a1-6)]Man
# In short: as §1
# [10] = molecular target: Man(a1-2)Man(a1-3)[Man(a1-2)Man(a1-6)]Man(a1-6)[Man(a1-2)Man(a1-2)Man(a1-3)]Man
# In short: as §1
# [11] = molecular target: Man(a1-3)[Man(a1-6)]Man(a1-6)[Man(a1-2)Man(a1-3)]Man(b1-4)GlcNAc(b1-4)GlcNAc
# In short: as §1
# [12] = molecular target: Man(a1-3)[Man(a1-6)]Man(a1-6)[Man(a1-3)]Man
# In short: as §1
# [13] = molecular target: Man(a1-6)Man
# In short: as §1
# [14] = molecular target: Neu5Ac(a2-3)Gal(b1-4)GlcNAc(b1-3)Gal(b1-4)GlcNAc(b1-3)Gal(b1-4)GlcNAc(b1-2)Man(a1-3)[Neu5Ac(a2-3)Gal(b1-4)GlcNAc(b1-3)Gal(b1-4)GlcNAc(b1-3)Gal(b1-4)GlcNAc(b1-2)Man(a1-6)]GalNAc
# In short: as §1
# [15] = molecular target: Neu5Ac(a2-3)Gal(b1-4)GlcNAc(b1-3)Gal(b1-4)GlcNAc(b1-3)[Neu5Ac(a2-3)Gal(b1-4)GlcNAc(b1-3)Gal(b1-4)GlcNAc(b1-6)]GalNAc
# In short: as §1
# [16] = molecular target: Neu5Ac(a2-3)Gal(b1-4)GlcNAc(b1-3)[Neu5Ac(a2-3)Gal(b1-4)GlcNAc(b1-6)]GalNAc
# In short: as §1
# [17] = molecular target: Neu5Ac(a2-3)Gal(b1-4)GlcNAc(b1-6)[Gal(b1-3)]GalNAc
# In short: as §1
# [18] = molecular target: Neu5Ac(a2-3)Gal(b1-4)[Fuc(a1-3)]GlcNAc(b1-2)Man
# In short: as §1
# [19] = molecular target: Neu5Ac(a2-6)Gal(b1-3)GlcNAc(b1-3)[Gal(b1-4)GlcNAc(b1-6)]Gal(b1-4)Glc
# In short: as §1
# [20] = molecular target: Neu5Ac(a2-6)Gal(b1-4)GlcNAc
# In short: as §1
# [21] = molecular target: Neu5Ac(a2-6)Gal(b1-4)GlcNAc(b1-2)Man(a1-6)Man(b1-4)GlcNAc(b1-4)GlcNAc
# In short: as §1
# [22] = molecular target: Neu5Ac(a2-6)Gal(b1-4)GlcNAc(b1-3)Gal(b1-4)GlcNAc(b1-3)[Neu5Ac(a2-6)Gal(b1-4)GlcNAc(b1-3)Gal(b1-4)GlcNAc(b1-6)]GalNAc
# In short: as §1
# [23] = molecular target: Neu5Ac(a2-6)Gal(b1-4)GlcNAc(b1-3)Gal(b1-4)GlcNAc(b1-6)[Gal(b1-3)]GalNAc
# In short: as §1
# [24] = molecular target: Neu5Ac(a2-6)Gal(b1-4)GlcNAc(b1-6)[Gal(b1-3)GlcNAc(b1-3)]Gal(b1-4)Glc
# In short: as §1
# [25] = molecular target: Neu5Ac(a2-6)GalNAc
# In short: as §1
# [26] = molecular target: Neu5Ac(a2-6)GalNAc(b1-4)GlcNAc
# In short: as §1
# [27] = molecular target: Neu5Ac(a2-6)GalNAc(b1-4)GlcNAc6S
# In short: as §1
# [28] = molecular target: Neu5Ac(a2-6)GlcNAc(b1-4)GlcNAc
# In short: as §1
# [29] = molecular target: Neu5Ac(a2-8)Neu5Ac(a2-3)Gal(b1-4)Glc
# In short: as §1
binder,measurement,setting,value
Aap brpt (Staphylococcus epidermidis) (protein) VDGDPITSTEEIPFDKKREFDPNLAPGTEKVVQKGEPGTKTITTPTTKNPLTGEKVGEGEPTEKITKQPVDEIVHYGGEEIKTGHKDEFDPNAPKGSQTTQPGKPGVKNPDTGEVVTPPVDDVTKYGPVDGDPITSTEEIPFDKKREFDPNLAPGTEKVVQKGEPGTKTITTPTTKNPLTGEKVGEGEPTEKITKQPVDEIVHYGGEEIKPGHKDEFDPNAPKGSQEDVPGKPGVKNPDTGEVVTPPVDDVTKYGPVDGDSITSTEEIPFDKKREFDPNLAPGTEKVVQKGEPGTKTITTPTTKNPLTGEKVGEGEPTEKITKQPVDEIVHYGGEQIPQGHKDEFDPNAPVDSKTEVPGKPGVKNPDTGEVVTPPVDDVTKYGPVDGDSITSTEEIPFDKKREFDPNLAPGTEKVVQKGEPGTKTITTPTTKNPLTGEKVGEGKSTEKVTKQPVDEIVEYGPTK,glycan array binding signal (z-score),[1],-1.15
same,glycan array binding signal (z-score),[2],0.541
same,glycan array binding signal (z-score),[3],0.314
same,glycan array binding signal (z-score),[4],-0.222
same,glycan array binding signal (z-score),[5],-0.363
same,glycan array binding signal (z-score),[6],2.65
same,glycan array binding signal (z-score),[7],3.02
same,glycan array binding signal (z-score),[8],-1.51
same,glycan array binding signal (z-score),[9],-0.923
same,glycan array binding signal (z-score),[10],2.59
same,glycan array binding signal (z-score),[11],2.29
same,glycan array binding signal (z-score),[12],-1
same,glycan array binding signal (z-score),[13],1.21
same,glycan array binding signal (z-score),[14],1.19
same,glycan array binding signal (z-score),[15],0.565
same,glycan array binding signal (z-score),[16],0.328
same,glycan array binding signal (z-score),[17],-0.96
same,glycan array binding signal (z-score),[18],0.096
same,glycan array binding signal (z-score),[19],-0.86
same,glycan array binding signal (z-score),[20],-0.403
same,glycan array binding signal (z-score),[21],-0.15
same,glycan array binding signal (z-score),[22],2.85
same,glycan array binding signal (z-score),[23],2.73
same,glycan array binding signal (z-score),[24],0.258
same,glycan array binding signal (z-score),[25],1.84
same,glycan array binding signal (z-score),[26],0.115
same,glycan array binding signal (z-score),[27],-0.313
same,glycan array binding signal (z-score),[28],2.43
same,glycan array binding signal (z-score),[29],-0.002
